In PMC4336329 (PLoS ONE, 2015):
About 14,000 (4.5%) of roughly 310,000 compounds showed an effect of 50% or more. The effect is printed as a negative number. The list comes from a sample in which strong results are over-represented; it also holds similar structures and randomly drawn compounds.

Target: human ether-à-go-go-related gene (hERG) potassium channel (human, UniProt Q12809)
Assay: primary screen, population patch clamp on CHO cells stably expressing hERG; higher = less effect of the substance
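Also: peak tail current of the secondary pulse compared with the same well before compound.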

human ether-à-go-go-related gene (hERG) potassium channel, sequence (Q12809 whole entry, looked up): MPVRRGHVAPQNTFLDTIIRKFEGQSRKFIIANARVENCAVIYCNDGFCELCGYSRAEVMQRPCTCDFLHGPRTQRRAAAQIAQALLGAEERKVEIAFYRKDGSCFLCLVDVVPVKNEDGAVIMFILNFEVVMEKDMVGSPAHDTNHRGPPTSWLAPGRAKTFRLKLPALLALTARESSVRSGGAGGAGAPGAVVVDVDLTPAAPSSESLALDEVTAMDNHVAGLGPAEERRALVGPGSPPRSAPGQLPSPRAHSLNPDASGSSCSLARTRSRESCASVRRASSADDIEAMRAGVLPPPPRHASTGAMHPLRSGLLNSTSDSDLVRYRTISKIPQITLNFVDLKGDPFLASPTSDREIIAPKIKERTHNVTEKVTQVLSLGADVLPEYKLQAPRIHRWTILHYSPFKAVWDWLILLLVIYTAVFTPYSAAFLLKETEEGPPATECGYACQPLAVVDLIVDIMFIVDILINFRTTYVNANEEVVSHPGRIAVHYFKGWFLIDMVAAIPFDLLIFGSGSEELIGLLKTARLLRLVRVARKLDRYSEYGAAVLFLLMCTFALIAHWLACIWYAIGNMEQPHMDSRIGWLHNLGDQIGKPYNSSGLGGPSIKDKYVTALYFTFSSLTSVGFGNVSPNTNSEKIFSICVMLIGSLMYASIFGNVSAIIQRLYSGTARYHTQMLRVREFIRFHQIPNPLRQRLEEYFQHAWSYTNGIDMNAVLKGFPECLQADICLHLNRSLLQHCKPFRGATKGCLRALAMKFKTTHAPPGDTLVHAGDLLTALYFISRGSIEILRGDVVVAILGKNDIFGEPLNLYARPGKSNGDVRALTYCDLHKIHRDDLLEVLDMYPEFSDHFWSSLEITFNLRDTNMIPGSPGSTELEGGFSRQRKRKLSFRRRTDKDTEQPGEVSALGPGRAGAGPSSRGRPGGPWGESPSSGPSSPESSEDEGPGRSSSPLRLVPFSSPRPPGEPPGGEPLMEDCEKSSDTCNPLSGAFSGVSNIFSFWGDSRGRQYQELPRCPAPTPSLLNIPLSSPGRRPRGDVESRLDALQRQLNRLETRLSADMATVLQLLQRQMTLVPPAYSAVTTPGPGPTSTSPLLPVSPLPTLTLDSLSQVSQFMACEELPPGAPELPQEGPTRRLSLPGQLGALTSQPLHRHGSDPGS

In order of falling “hERG current change (%, negative = inhibition) at 10uM” value:
1. OCC[C@@H]1C[C@H](O)[C@@H](O)[C@]2(CCCCO2)O1  21.2%
2. O=C(Nc1ccccc1)Nc1nnc(Cc2ccc(F)cc2)s1  20.1%
3. Cc1ccn2c(-c3n[nH]c(=S)n3C)c(C)nc2c1  19.6%
4. Cn1cccc1CC(=O)NNC(=O)Nc1cccc(Cl)c1  18.9%
5. COc1cccc(NC(=O)N2CCCC2C(=O)Nc2ccc3c(c2)OCO3)c1 (stereo not drawn)  15.8%
6. Cc1cccc(COc2ccc(/C=C3/C(=O)N(C)C(=S)N3C)cc2)c1  15.7%
7. O=c1[nH]c(=O)n(CCC2=CCCCC2)c(O)c1/C=N/Nc1ccccc1  14.8%
8. COc1ccc(OCC(=O)NCCCN2CCOCC2)cc1  10.7%
9. COC(=O)c1ccccc1NC(=O)CN1CCCCC1  9.99%
10. COc1cc([N+](=O)[O-])ccc1NC(=O)CN1CCOCC1  9.44%
11. O=c1[nH]c(=O)n(Cc2ccco2)c(O)c1C=NC1CC1  9.35%
12. COC(=O)c1ccccc1NC(=O)CN1CCC(C)CC1  9.3%
13. O=C(NCc1ccco1)c1ccccc1  8.8%
14. O=S(=O)(Nc1ccccc1O)c1cccc2cccnc12  8.14%
15. COC(=O)c1ccccc1NC(=O)CN1CCCCCC1  8%
16. O=C(N/N=C/c1c(O)n(CCC2=CCCCC2)c(=S)[nH]c1=O)c1ccccc1  7.94%
17. COC(=O)c1ccccc1NC(=O)CN1CCOCC1  5.86%
18. CCOc1ccc(C(Nc2ccc(C)cc2)P2(=O)OCC(C)(C)CO2)cc1 (stereo not drawn)  4.67%
19. O=C(CN1CCOCC1)Nc1ccccc1-c1ccccc1  4.15%
20. N#Cc1ccc(NC(=O)N2CCC(c3nc4c(nnn4Cc4cccc(Cl)c4)c(=O)[nH]3)CC2)cc1  3.5%
21. O=c1[nH]c(=O)n(Cc2ccco2)c(O)c1/C=N/N1CCCCC1  3.21%
22. O=c1[nH]c(=O)n(CCc2ccccc2)c(O)c1C=NC1CC1  3.17%
23. COc1ccc(NC2(c3ccccc3)OC(=O)c3ccccc32)cc1 (stereo not drawn)  1.2%
24. CCN(CC)S(=O)(=O)c1ccc(N2CCOCC2)c(NC(=O)Cc2cccc3ccccc23)c1  -1.03%
25. Cc1ccccc1SCC(=O)Nc1cc(C(F)(F)F)ccc1N1CCOCC1  -1.77%
26. NC(=O)c1ccc(NC(=O)CN2CCN(C(=O)c3ccco3)CC2)cc1  -3.09%
27. CC(C)(C)NC(=O)COC(=O)c1cc(S(=O)(=O)N2CCCCC2)ccc1N1CCOCC1  -6.23%
28. CC1=C(C(=O)OCc2ccccc2)C(c2ccsc2)C(C#N)=C(N)O1 (stereo not drawn)  -6.93%
29. O=c1[nH]c(=S)n(CCC2=CCCCC2)c(O)c1/C=N/Nc1ccccc1  -7.83%
30. NC(=O)c1ccccc1NC(=O)Nc1cccc(Cl)c1  -8.62%
31. O=C(CN1CCCCC1)Nc1ccccc1-c1ccccc1  -9.07%
32. O=c1[nH]c(=O)n(C2CCCCCC2)c(O)c1C=NCc1cccnc1  -9.79%
33. O=C(CN1CCN(C(=O)c2ccco2)CC1)Nc1ccccc1  -13.9%
34. Cc1cccc(NC(=O)CN2CCN(CC(=O)NCc3ccc(Cl)cc3Cl)CC2)c1C  -18.2%
35. Cn1c(O)c(C=NC2CCN(Cc3ccccc3)CC2)c(=O)n(C)c1=O  -20.4%
36. COc1ccccc1NC(=O)CN1CCN(C(=O)c2ccco2)CC1  -22%
37. COC(=O)c1ccccc1NC(=O)N1CCN(C(=O)c2ccco2)CC1  -25%
38. CCOC(=O)c1ccc(N2C(=O)CC(Nc3ccc(CCO)cc3)C2=O)cc1 (stereo not drawn)  -25.5%
39. Cn1c(O)c(C=NC2CCN(Cc3ccccc3)CC2)c(=O)[nH]c1=O  -26.5%
40. N#CC1=C(N)N(c2ccccc2)C(c2cccc([N+](=O)[O-])c2)C1(C#N)C#N (stereo not drawn)  -29.6%
41. C=CCn1c(O)c(C=NC2CCN(Cc3ccccc3)CC2)c(=O)[nH]c1=O  -33.5%
42. COc1ccccc1NC(=O)c1ccc(NC(=O)CN2CCCC2)cc1  -34.2%
43. O=C(CNC(=O)c1cccs1)NCCN1CCN(c2ccccc2F)CC1  -35.3%
44. COc1ccc(NC(=O)CN2CCN(C(=O)c3ccco3)CC2)c(OC)c1  -37.4%
45. O=C(CN1CCN(C(=O)c2ccco2)CC1)Nc1ccccc1-c1ccccc1  -50.5%
46. COC(=O)c1ccccc1NC(=O)CN1CCN(C(=O)c2ccco2)CC1  -51.6%
47. O=c1[nH]c(=O)n(C2CCCCCC2)c(O)c1C=NC1CCN(Cc2ccccc2)CC1  -53.2%
48. O=c1[nH]c(=S)n(CCC2=CCCCC2)c(O)c1C=NC1CCN(Cc2ccccc2)CC1  -55%
49. O=c1[nH]c(=O)n(CCC2=CCCCC2)c(O)c1C=NC1CCN(Cc2ccccc2)CC1  -58.6%
50. O=c1[nH]c(=O)n(Cc2ccco2)c(O)c1C=NC1CCN(Cc2ccccc2)CC1  -59.2%
51. CCCCCCn1c(O)c(C=NC2CCN(Cc3ccccc3)CC2)c(=O)[nH]c1=O  -65.7%
52. COc1ccccc1NC(=O)c1ccc(NC(=O)CN2CCN(C(=O)c3ccco3)CC2)cc1  -72.9%
53. COC(=O)c1ccccc1NC(=O)CN1CCN(Cc2ccccc2)CC1  -74.5%
54. NC(=O)c1ccccc1NC(=O)CN1CCN(Cc2ccc(Cl)cc2Cl)CC1  -76.1%
55. COC(=O)c1ccccc1NC(=O)CN1CCN(C23CC4CC(CC(C4)C2)C3)CC1  -77.5%
56. COc1cc([N+](=O)[O-])ccc1NC(=O)CN1CCN(C(=O)c2ccco2)CC1  -78.4%
57. O=C(CN1CCN(Cc2ccccc2)CC1)Nc1ccccc1-c1ccccc1  -89.8%
